The whole screen tested about 310,000 compounds, of which about 17,000 (5.5%) were called active. About 11% were inconclusive and are not listed. The sample holds actives, similar compounds and a random draw of the others, so the mix is not that of the screen. Unmarked numbers belong to inactive results. The call rests on the fitted dose curve; in most records, active means well fitted inhibition curve with a large enough effect; inconclusive means small, poorly fitted or top-dose-only effect, or effect the other way; inactive means no such curve, though single readings can be large or run the other way.

The results in this text go back to PubChem BioAssay AID2551 (National Center for Advancing Translational Sciences (NCATS), 2010).
On the % scale 0 is the no-effect control and ±100 the full control effect; potency means the concentration at half of the fitted maximal effect.

For the test, the target named is Nuclear receptor ROR-gamma (Mus musculus) (UniProt P51450). As to the kind of experiment: qHTS for inhibitors of ROR gamma transcriptional activity. Further: nearly all actives have a fitted effect of over 60% in size. The conditions noted are these: Drosophila S2 Gal4-RORgamma UAS-luciferase reporter, 20 h; series mostly up to 53.6 µM; activity change, negative = inhibition: at the top concentration. A digest of the protocol: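 In this cell-based reporter format, copper sulfate (700 uM final) drives Gal4–ROR gamma fusion expression from a metallothionein promoter in Drosophila Schneider cells; compounds preincubated 1 hr, reporter read after 20 hr at ambient temperature.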
Chain of Nuclear receptor ROR-gamma (Mus musculus) (P51450 whole entry, looked up, the tested form may be a part): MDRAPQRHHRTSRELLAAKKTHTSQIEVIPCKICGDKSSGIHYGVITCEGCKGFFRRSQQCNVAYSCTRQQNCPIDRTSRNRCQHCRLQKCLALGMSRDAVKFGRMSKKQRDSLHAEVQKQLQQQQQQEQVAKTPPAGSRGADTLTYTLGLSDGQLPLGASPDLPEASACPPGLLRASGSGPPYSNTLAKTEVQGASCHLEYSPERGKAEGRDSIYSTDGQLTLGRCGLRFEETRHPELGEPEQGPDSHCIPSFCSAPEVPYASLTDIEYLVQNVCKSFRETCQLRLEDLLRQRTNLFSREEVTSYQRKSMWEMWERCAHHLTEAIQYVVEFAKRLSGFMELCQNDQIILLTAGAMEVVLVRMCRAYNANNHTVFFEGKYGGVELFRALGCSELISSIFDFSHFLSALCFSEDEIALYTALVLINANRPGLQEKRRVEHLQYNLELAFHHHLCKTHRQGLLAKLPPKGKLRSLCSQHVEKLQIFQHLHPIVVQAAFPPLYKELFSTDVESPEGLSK
Background: qHTS replaces the single test concentration by a dilution series.
For the compound `Nc1nonc1-n1nnc(C(=O)N/N=C/c2cc(Br)ccc2O)c1CSC1=NCCS1`, the Potency was 3.16 µM (active). Turning to `O=C(CSc1nc(C2CC2)nc2ccccc12)Nc1cccc(O)c1`, the “activity change, negative = inhibition” value is 15.2%. The same measure, in the same setting: the figure for `Cc1c(Cl)cccc1NC(=O)CCC(=O)N/N=C/c1ccco1` is 4.27%. Regarding `CCn1c(NC(=O)c2nn(C)cc2Br)nc2ccccc21`, the Potency is 2.51 µM (active). On the same count and under the same terms, in the case of `CCCCCCC(=O)N(O)C1CC(=O)N(c2ccccc2)C1=O` (centres undefined) it was 2.82 µM (active). On to `CSc1ccc(/C=N\NC(=O)COc2ccc(Cl)cc2Br)cc1`, for which the “activity change, negative = inhibition” value was -30.3%. On the same count and under the same terms, the figure for `COc1ccc2c(c1)C(NS(=O)(=O)OCC(Cl)(Cl)Cl)CCC2` (centres undefined) is -9.1%; for `O=C(NNC(=O)c1ccco1)Nc1ccccc1` it is 6.3%; for `Cc1nc(-c2ccccc2)sc1C(=O)/C=C/N(C)C` it is 1.56%. Take `COC(=O)c1cc(OC)c(OC)cc1NC(=O)CSc1ccc(C)cc1`: the “activity change, negative = inhibition” value is -14.2%.

In the case of `CC(=O)NCCn1c(SCC(=O)Nc2ccc(C)cc2)nc2ccccc2c1=O`, the “activity change, negative = inhibition” value was 8.63%. Still for that read-out and setting: in the case of `Cc1ccc(Cn2c(=N)c(S(=O)(=O)c3ccc(C)cc3)cc3c(=O)n4ccccc4nc32)cc1` it was -23.8%. `CC1CN/C(=C\C(=O)c2ccc(Br)cc2)C(=O)N1` (centres undefined): the Potency was 12.6 µM (active).

Regarding `COc1ccc(C=Nc2cccc3ncccc23)cc1`, the “activity change, negative = inhibition” value was -11%. Same read-out and setting: the figure for `Cc1coc2c1c(C)cc1oc(=O)c(CC(=O)NCC(=O)N[C@H](C(=O)O)C(C)C)c(C)c12` is -3.21%. For the compound `CC1CN(C(=O)CCC(=O)NCc2cccnc2)c2ccccc2O1` (centres undefined), the “activity change, negative = inhibition” value is -22.8%. With `Cc1occc1C(=O)NNC(=S)NCC(C)C`, the “activity change, negative = inhibition” value is -19.8%. Same read-out and setting: the figure for `COc1ccc(-c2noc(CNC(=O)C(C)Oc3ccccc3)n2)cc1` (centres undefined) is 0.639%. Turning to `COc1ccc(NC(=O)Cn2ncn3c(cc4ccccc43)c2=O)c(OC)c1OC`, the “activity change, negative = inhibition” value was 5.63%. Still for that read-out and setting: the figure for `Cc1cc(SCc2c(F)cccc2Cl)nc(=O)[nH]1` is 2.04%; for `CCNCc1cc2cc(C)ccc2[nH]c1=O` it is -37.6%. Consider `COc1ccc(Nc2cc(C)nc(-n3nc(C)cc3C)n2)cc1`, for which the Potency is 0.501 µM (active). On to `COc1ccc(CCNS(=O)(=O)c2ccc(Cl)s2)cc1OC`, for which the “activity change, negative = inhibition” value is -6.22%. Turning to `COc1ccc(S(=O)(=O)/N=C2\C=C(NS(=O)(=O)c3ccccc3)C(=O)c3ccccc32)cc1`, the “activity change, negative = inhibition” value is -36.9%. Same read-out and setting: in the case of `COC(=O)c1ccc(OC(=O)c2cnccn2)cc1` it was 41.2%; in that of `CS(=O)(=O)c1ccc2nc(NC(=O)c3ccc(Cl)nc3)sc2c1`, 0.945%; in that of `COc1ccc(-c2csc3ncnc(N4CCN(S(=O)(=O)c5ccccc5C#N)CC4)c23)cc1`, 0.197%. Turning to `CC(C)CCN(C(=O)c1csnn1)C(C(=O)NC1CCCC1)c1ccccc1` (centres undefined), the “activity change, negative = inhibition” value is -6.52%. Still for that read-out and setting: the figure for `Nc1nonc1-n1nnc(C(=O)N/N=C/C2CCCCC2)c1-c1ccccc1` is -30.9%; for `O=C(Nc1cccc(NC(=O)c2cccc(F)c2)c1)c1ccccc1` it is 5.17%; for `C=CCOc1ccccc1NC(=O)CN1C(=O)CNC1=O` it is -31.8%. On the same count and under the same terms, the figure for `CCOC(=O)N1CCN(Cc2nnc(-c3ccccc3Cl)o2)CC1` is 13.1%. On to `CCc1nc2ccccc2n(CCOCCOCCn2c(=O)c(CC)nc3ccccc32)c1=O`, for which the “activity change, negative = inhibition” value was -24.8%. The same measure, in the same setting: the figure for `CCSc1nc(O)c(C(c2cccc(OC)c2)c2c(O)nc(SCC)[nH]c2=O)c(=O)[nH]1` is -12.8%; for `O=C(Nc1ccccc1N1CCCCC1)c1cccc(F)c1` it is -27.2%.

Turning to `COc1ccc2ccccc2c1/C=N/NC(=O)c1cc(C)[nH]n1`, the “activity change, negative = inhibition” value was -11.2%. On the same count and under the same terms, in the case of `CCOc1ccc(CN2CCN(CCCc3ccccc3)C(CCO)C2)cc1` (centres undefined) it was 2.1%; in that of `COCCCNC(=O)c1c(F)c(F)c(F)c(F)c1F`, -20.7%; in that of `Cc1cccc(C(=O)NNC(=O)CSc2nnc(C(C)C)n2C)c1`, -19.4%. The same measure, in the same setting: in the case of `CC(=O)Nc1cccc([N+](=O)[O-])c1` it was -1.22%.

`O=C(NC(=O)c1ccccc1)Nc1ccccc1O`: the Potency was 7.08 µM (active). For the compound `COC(=O)c1sc(-c2ccc(C(C)(C)C)cc2)cc1NC(=O)/C=C/C(=O)O`, the Potency is 12.6 µM (active). As to `Cc1cccc(OCC(=O)Nc2ccc(C(=O)O)cc2NC(=O)COc2cccc(C)c2)c1`, the “activity change, negative = inhibition” value is -33.8%. With `CC(=O)N1CCCc2cc(S(=O)(=O)N3CCCC(C(=O)N4CCN(c5cccc(Cl)c5)CC4)C3)ccc21` (centres undefined), the Potency is 5.62 µM (active). As for `COc1ccc(OC)c(-c2csc(-c3cccs3)n2)c1`, the “activity change, negative = inhibition” value is 2.01%. The same measure, in the same setting: in the case of `COc1cccc(OC)c1C(=O)Nc1c(C(=O)N2CCN(c3ccccn3)CC2)oc2ccccc12` it was 26.4%.

Regarding `CC(Oc1ccc(Cl)cc1Cl)C(=O)/C=C/N(C)C` (centres undefined), the “activity change, negative = inhibition” value was -4.84%. Take `O=C(Nc1nnc(C2=COCCO2)o1)c1ccc([N+](=O)[O-])s1`: the Potency is 2.82 µM (active). Consider `Cc1ccc(NC(=O)C(CC(=O)O)C2CCCO2)c(C)c1` (centres undefined), for which the “activity change, negative = inhibition” value was -16.9%. Take `Oc1ccc(/C=N/NC2=NCCCCC2)c(O)c1`: the Potency was 11.2 µM (active).

On to `Cc1ccc(-c2nc(CS(=O)(=O)CC(=O)NCc3ccc4c(c3)OCO4)c(C)o2)cc1`, for which the “activity change, negative = inhibition” value was -22.5%. Still for that read-out and setting: in the case of `O=C(NNC(=O)C(O)c1ccccc1)NC1CCCCC1` (centres undefined) it was 11.9%; in that of `O=C(NCc1ccccn1)C1CCN(S(=O)(=O)c2ccc(Br)cc2)CC1`, -18.1%. With `CCOc1cccc(/C=N/N2C(=O)CSC2=S)c1O`, the Potency is 3.16 µM (active).
